This test has as its target furin, P09958. In words: furin cleavage Z-score vs untreated control; higher = more cleavage, active = 3.5 or more, inactive = 1 or less, 8 variable residues between constant flanks. The gist of the method: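 Abundance of DNA freed from bead-bound 8-mer peptide–cDNA fusions by purified furin was measured as sequencing read counts after PCR adapter tagging. Cutting ran 7.5, 15 or 30 min in 0.01 ml of 50 mM HEPES pH 7.5 with CaCl2 and NaCl at 1:10 enzyme:substrate. The cleavage Z-score expresses these log counts against furin-free reactions after lowess adjustment and median absolute deviation scaling.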

We go through 43 sequences from the supplement of paper PMC3545927.

The other results are listed elsewhere or left out. The true hit rate is not given.

Sequence of furin, P09958 (P09958 whole entry, the tested form may be a part): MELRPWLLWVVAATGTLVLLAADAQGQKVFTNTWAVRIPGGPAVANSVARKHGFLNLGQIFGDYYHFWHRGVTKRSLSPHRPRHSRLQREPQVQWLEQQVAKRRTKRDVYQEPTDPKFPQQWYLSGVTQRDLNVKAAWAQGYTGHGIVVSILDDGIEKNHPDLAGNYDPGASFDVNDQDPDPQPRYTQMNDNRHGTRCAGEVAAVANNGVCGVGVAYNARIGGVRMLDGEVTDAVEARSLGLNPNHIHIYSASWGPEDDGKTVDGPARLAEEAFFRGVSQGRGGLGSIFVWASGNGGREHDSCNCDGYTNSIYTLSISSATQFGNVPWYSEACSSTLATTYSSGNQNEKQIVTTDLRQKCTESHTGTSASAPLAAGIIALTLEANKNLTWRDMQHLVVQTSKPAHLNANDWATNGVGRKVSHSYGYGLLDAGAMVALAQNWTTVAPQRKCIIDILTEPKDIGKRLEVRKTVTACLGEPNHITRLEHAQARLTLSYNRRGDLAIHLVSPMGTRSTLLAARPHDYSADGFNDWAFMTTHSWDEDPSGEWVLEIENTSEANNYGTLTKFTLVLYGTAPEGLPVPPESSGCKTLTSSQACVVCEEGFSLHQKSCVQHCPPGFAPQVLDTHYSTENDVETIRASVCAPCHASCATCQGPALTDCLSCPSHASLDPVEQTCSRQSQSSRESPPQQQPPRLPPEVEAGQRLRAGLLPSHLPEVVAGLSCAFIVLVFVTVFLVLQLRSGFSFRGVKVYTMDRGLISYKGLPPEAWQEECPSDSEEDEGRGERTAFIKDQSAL

Turning to CAGWFTAGYSAGNASASA [HC1645], the “furin cleavage Z-score” value is, setting by setting: (7.5 min) 0.812 (inactive); (15 min) -0.589 (inactive); (30 min) 0.435 (inactive).
As to CAEVVTSTYVAGNASASA [HC2229], the “furin cleavage Z-score” value runs as follows: (7.5 min) 0.886 (inactive); (15 min) 0.18 (inactive); (30 min) 0.589 (inactive).
With CAEVVCSTWVAGNASASA [HC134], the “furin cleavage Z-score” value reads like this: (7.5 min) -0.675 (inactive); (15 min) -0.0617 (inactive); (30 min) -0.318 (inactive).
CAILHRQKRGAGNASASA [FS-665]: the “furin cleavage Z-score” value by setting is: (7.5 min) 12.5 (active); (15 min) 12.9 (active); (30 min) 9.04 (active).
On the same counts, the results for CAYDCRCKRGAGNASASA [FS-899] are 0.698 (inactive), 0.0271 (inactive) and 1.85.
On the same counts, the results for CAVHHRPKRGAGNASASA [FS-309] are 12 (active), 10.8 (active) and 9.72 (active).
On to CAEVPCHRPMAGNASASA [HC2406], for which the “furin cleavage Z-score” value is, setting by setting: (7.5 min) -0.721 (inactive); (15 min) 1.03; (30 min) -0.487 (inactive).
The like results for CARCDLEDRDAGNASASA [HC486] were, in that order, 1.03, -0.684 (inactive) and -1.47 (inactive).
On the same counts, the results for CAVQNEITLTAGNASASA [HC976] are -0.158 (inactive), -0.101 (inactive) and 0.696 (inactive).
As to CAVVCISMSYAGNASASA [HC85], the “furin cleavage Z-score” value (7.5 min) was -1.62 (inactive), the “furin cleavage Z-score” value (15 min) was -2.02 (inactive) and the “furin cleavage Z-score” value (30 min) was -0.461 (inactive).
On the same counts, the results for CAEPHRARRGAGNASASA [FS-1451] are 5.81 (active), 5.59 (active) and 6.2 (active).
On the same counts, the results for CAQRRRARRGAGNASASA [FS-850] are 2.4, 2.13 and 0.325 (inactive).
On the same counts, the results for CARGCRARRGAGNASASA [FS-1060] are 3.97 (active), 3.87 (active) and 2.93.
Turning to CAQTPCSAHLAGNASASA [HC2482], the “furin cleavage Z-score” value reads like this: (7.5 min) -0.0432 (inactive); (15 min) 0.702 (inactive); (30 min) 2.39.
The like results for CASTPCSAHKAGNASASA [HC2574] were, in that order, -0.715 (inactive), 0.189 (inactive) and -1.56 (inactive).
The like results for CATSRSACQRAGNASASA [HC1391] were, in that order, 0.0948 (inactive), 0.314 (inactive) and 0.239 (inactive).
For the sequence CARFKRKDRMAGNASASA [FS-2553], the “furin cleavage Z-score” value was 4.28 (active) (7.5 min), 3.52 (active) (15 min) and 4.13 (active) (30 min).
The like results for CARFKRAAGKAGNASASA [FS-2259] were, in that order, 11.2 (active), 12.2 (active) and 9.21 (active).
On the same counts, the results for CARSKRIAGKAGNASASA [FS-2811] are 0.535 (inactive), -0.714 (inactive) and 0.638 (inactive).
On the same counts, the results for CAREGRDGPKAGNASASA [FS-2003] are 0.305 (inactive), -0.0392 (inactive) and -2.05 (inactive).
As for CARICRDIPKAGNASASA [FS-2029], the “furin cleavage Z-score” value was 3.76 (active) (7.5 min), 5.68 (active) (15 min) and 4.88 (active) (30 min).
The like results for CARPGRKDRRAGNASASA [FS-1067] were, in that order, 0.778 (inactive), 1.1 and 0.538 (inactive).
On the same counts, the results for CARFKRKLPKAGNASASA [FS-1948] are 0.844 (inactive), 1.94 and 3.55 (active).
For CARKKRKSPKAGNASASA [FS-2268], the “furin cleavage Z-score” value is 0.83 (inactive) (7.5 min), 2.91 (15 min) and 2.06 (30 min).
The like results for CATTKRDAGKAGNASASA [FS-2474] were, in that order, -0.152 (inactive), -0.387 (inactive) and 0.96 (inactive).
On the same counts, the results for CAVRVCEKMAAGNASASA [HC1454] are -0.509 (inactive), -1.63 (inactive) and -0.874 (inactive).
The like results for CAVVCCSMSLAGNASASA [HC2085] were, in that order, -0.7 (inactive), -0.0853 (inactive) and 0.456 (inactive).
CAACNWTRGEAGNASASA [HC482]: the “furin cleavage Z-score” value runs as follows: (7.5 min) 0.0668 (inactive); (15 min) 0.0745 (inactive); (30 min) -0.647 (inactive).
In the case of CATTPYSGSWAGNASASA [HC57], the “furin cleavage Z-score” value (7.5 min) was -0.402 (inactive), the “furin cleavage Z-score” value (15 min) is -1.77 (inactive) and the “furin cleavage Z-score” value (30 min) was -1.07 (inactive).
CAVVCCSMSEAGNASASA [HC2092]: the “furin cleavage Z-score” value by setting is: (7.5 min) 0.169 (inactive); (15 min) -0.137 (inactive); (30 min) 0.14 (inactive).
For the sequence CAGKLPATQLAGNASASA [HC286], the “furin cleavage Z-score” value reads like this: (7.5 min) -0.891 (inactive); (15 min) 0.888 (inactive); (30 min) -0.728 (inactive).
On the same counts, the results for CARSWRLACEAGNASASA [FS-2610] are -1.13 (inactive), -1.31 (inactive) and -0.906 (inactive).
On the same counts, the results for CATFDRLQVLAGNASASA [HC1397] are -1.63 (inactive), -1.93 (inactive) and -0.453 (inactive).
On the same counts, the results for CARFKRLADMAGNASASA [FS-2489] are 2.25, 3.3 and 4.96 (active).
Regarding CARFKRAIFQAGNASASA [FS-3154], the “furin cleavage Z-score” value (7.5 min) is 3.12, the “furin cleavage Z-score” value (15 min) was 6.07 (active) and the “furin cleavage Z-score” value (30 min) was 9.35 (active).
The like results for CARAQRSPQQAGNASASA [FS-2129] were, in that order, -0.476 (inactive), 0.539 (inactive) and 1.62.
On the same counts, the results for CARFKRDPNQAGNASASA [FS-1891] are 5.07 (active), 6.2 (active) and 6.47 (active).
With CARFERAIGPAGNASASA [FS-2662], the “furin cleavage Z-score” value runs as follows: (7.5 min) 1.09; (15 min) 0.675 (inactive); (30 min) 1.32.
On the same counts, the results for CALTGRDKNQAGNASASA [HC684] are -0.69 (inactive), -0.684 (inactive) and -0.181 (inactive).
On the same counts, the results for CAQEKRSVFQAGNASASA [FS-2249] are -0.752 (inactive), 1.01 and 0.632 (inactive).
The like results for CARSNRFSWMAGNASASA [FS-3088] were, in that order, 1.34, 0.175 (inactive) and 0.252 (inactive).
Turning to CARFKRLACMAGNASASA [FS-2488], the “furin cleavage Z-score” value was 1.67 (7.5 min), 1.17 (15 min) and 4.11 (active) (30 min).
On the same counts, the results for CARFKKLADMAGNASASA [FS-2414] are -1 (inactive), -2.01 (inactive) and 0.965 (inactive).
